Data from PubChem BioAssay (EPA / NIEHS).
Where “and” joins values, the source holds several entries; their conditions need not be identical. Equal entries are not always repeated. Calls of active or inactive are those of the source. How the source made its calls: active means hit-call score of the fitted dose curve at least 0.9, where 1 is the maximum; inactive means score below 0.9.

assay: BSK_3C_VCAM1: BioMAP Diversity Plus: 3C Assay for Vascular cell adhesion molecule 1 (VCAM1) Biomarker Activity (AID 2282999); details: BioMAP 3C HUVEC, VCAM1 ELISA, cytokine-stimulated; actives raise or lower the signal
Experimental: BSK_3C is a cell-based, multiplexed-readout assay that uses umbilical vein endothelium, a human vascular primary cell, with measurements taken at 24 hours after chemical dosing in a 96-well plate.BSK_3C_VCAM1 is an assay component measured in the BSK_3C assay. It measures VCAM-1 antibody related to regulation of gene expression using ELISA technology.Data from the assay component BSK_3C_VCAM1 was analyzed into 1 assay endpoint. This assay endpoint, BSK_3C_VCAM1, was analyzed with bidirectional fitting relative to DMSO as the negative control and baseline of activity. Using a type of binding reporter, gain or loss-of-signal activity can be used to understand changes in the signaling as they relate to the gene VCAM1. Furthermore, this assay endpoint can be referred to as a primary readout, because this assay has produced multiple assay endpoints where this one serves a signaling function. To generalize the intended target to other relatable targets, this assay endpoint is annotated to the cell adhesion molecules intended target family, where the subfamily is Immunoglobulin CAM.
The levels of cell surface (or secreted, indicated by the prefix "s") biomarker endpoints were measured by ELISA. Overt cytotoxicity to cells in confluent adherent cultures (all systems other than the BT system) was assessed by measuring total protein levels using sulforhodamine B (SRB) staining in parallel cultures at the time of biomarker measurements, indicated as SRB endpoints. For proliferation assays for adherent cell types, individual cell types are cultured at sub-confluence and relative cell numbers quantified by SRB staining at time points optimized for each system (48 h: 3C and CASM3C systems; 72 h: BT and HDF3CGF systems; 96 h: SAg system). SRB was performed by staining cells with 0.1% SRB after fixation with 10% TCA and reading wells at 560 nm.Viability and proliferation of PBMC (T cells) was quantified by Alamar Blue reduction for the SAg and BT systems. For PBMC viability (referred to as PBMC Cytotoxicity within the assay endpoint names), cells were plated (75,000/well in a 96-well plate) and then chemical samples added for 1 h before addition of activators, SEB and TSST-1 (20 ng/mL final concentration each). Cells were incubated for 90 h. Then, Alamar Blue (20 uL/well) (Invitrogen, Cat DAL1100) was added for 6 h, and the plates were read with a fluorescence microplate reader at 546/580 nm (excitation/emission). For PBMC proliferation, cells were plated and activated as above but incubated for only 16 h prior to addition of Alamar Blue. Plates were read after 6 h.

Row | SMILES | AC50 | outcome
1 | CN(C)c1ccc(C(c2ccccc2)c2ccc(N(C)C)cc2)cc1 | 20 µM (active) | 
2 | CC[N+](CC)(CC(=O)Nc1c(C)cccc1C)Cc1ccccc1 (tested in a mixture with another compound) |  | inactive
3 | COc1ccc(C(=O)c2ccccc2O)c(O)c1 |  | inactive
4 | CC[N+](CC)(CC(=O)Nc1c(C)cccc1C)Cc1ccccc1 |  | inactive
5 | CC(C)C1OCCN1CCOC(=O)NCCCCCCNC(=O)OCCN1CCOC1C(C)C (configuration not stated) |  | inactive
6 | CCCCCCCCCCC1CO1 (configuration not stated) | 34.8 µM (active) | 
7 | O=C(C(=O)c1ccccc1)c1ccccc1 |  | inactive
8 | CN(C)Cc1cc(C(C)(C)C)c(O)c(C(C)(C)C)c1 |  | inactive
9 | Cc1c(C(N)=O)cc([N+](=O)[O-])cc1[N+](=O)[O-] |  | inactive
10 | COc1cc(CNC(=O)CCCC/C=C/C(C)C)ccc1O |  | inactive
11 | CC(C)CC(=O)CC(C)CC(C)C (configuration not stated) | 35.1 µM (active) | 
12 | Cc1cccnc1 |  | inactive
13 | CCCCCCCCCCCCCCCCCC[N+](C)(C)C | 6.29 µM (active) | 
14 | COC(=O)/C=C\C(=O)OC |  | inactive
15 | C1CN(CCOCCN2CCOCC2)CCO1 |  | inactive
16 | CCC(C)=NO |  | inactive
17 | CCCCCCC(O)CCCCCCCCCCC(=O)OC (configuration not stated) |  | inactive
18 | CN(C)CCC(c1ccc(Cl)cc1)c1ccccn1 (configuration not stated) |  | inactive
19 | O=[N+]([O-])c1cc(S(=O)(=O)Nc2ccccc2)ccc1Nc1ccccc1 |  | inactive
20 | CCCCC(CC)COC(=O)C=Cc1ccc(OC)cc1 (configuration not stated) |  | inactive
21 | Cc1cc(-n2nc3ccc(Cl)cc3n2)c(O)c(C(C)(C)C)c1 |  | inactive
22 | OC(C(F)(F)F)(C(F)(F)F)C(O)(C(F)(F)F)C(F)(F)F | 38.6 µM (active) and 42.1 µM (active) | 
23 | Oc1cccc2ccccc12 |  | inactive
24 | CCC[Si](OC(C)=O)(OC(C)=O)OC(C)=O |  | inactive
25 | CCCCCCCCCC/C=C/C1CC(=O)OC1=O (configuration not stated) |  | inactive
26 | COc1ccccc1Oc1c(NS(=O)(=O)c2ccc(C(C)(C)C)cc2)nc(-c2ncccn2)nc1OCCO |  | inactive
27 | Sc1nc2ccccc2s1 |  | inactive
